In the library only some 13% were active in any assay of this set; here they are far more common.
HSD17B inhib: blocks hydroxysteroid 17-beta dehydrogenase activity; 7.6% of 75,000 active; recombinant HSD17B10, NADH fluorescence kinetic; Potency, µM (top dose mostly 57.1 µM), for inactives: at the top dose activity change, negative = inhibition, usual class: inhibitors; Q99714; AID 893;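 also: the protocol describes HADH2 (HSD17B10) and not the HSD17B4 of the title; potency is read from the fitted curve at half-maximal effect; % is scaled to controls: 0 for no effect and ±100 for the full control effect; nearly all actives have a fitted effect of over 70% in size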
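Activity followed as NADH fluorescence increase (ex 360, em 450 nm) every 30 seconds for 4 min, using final 90 uM beta-hydroxybutyryl CoA and 1 mM NAD+. Recombinant His-tagged enzyme, 20 nM, pH 9.0 Tris buffer, 15 min compound preincubation.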
4MU fluor: compounds fluorescent in 4-MU spectral region; compound autofluorescence, 340/450 nm, 4-MU equivalents; active compounds read high; max dye-equivalent concentration, M; 11% of 59,000 active; AID 589; in the data active = max dye-equivalent concentration above about 10 nM; inconclusive = mostly about 1.1 nM to 9.6 nM
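Compounds in 100 mM Tris, pH 8.0, incubated 15 min at room temperature, then fluorescence read at 340 nm excitation/450 nm emission. Signal converted to 4-MU dye-equivalent concentration using an on-plate six-point 4-MU standard curve.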
HADH2 inhib: inhibitors of human HADH2 dehydrogenase; Q99714; AID 886; recombinant HADH2, NADH fluorescence, beta-hydroxybutyryl-CoA; 3.4% of 73,000 active; Potency, µM (top dose mostly 57.1 µM), for inactives: top-dose activity change, negative = inhibition, usual class: inhibitors; also: potency is read from the fitted curve at half-maximal effect; % is scaled to controls: 0 for no effect and ±100 for the full control effect; nearly all actives have a fitted effect of over 60% in size
Target sequence (Q99714 whole entry, looked up, one chain of several): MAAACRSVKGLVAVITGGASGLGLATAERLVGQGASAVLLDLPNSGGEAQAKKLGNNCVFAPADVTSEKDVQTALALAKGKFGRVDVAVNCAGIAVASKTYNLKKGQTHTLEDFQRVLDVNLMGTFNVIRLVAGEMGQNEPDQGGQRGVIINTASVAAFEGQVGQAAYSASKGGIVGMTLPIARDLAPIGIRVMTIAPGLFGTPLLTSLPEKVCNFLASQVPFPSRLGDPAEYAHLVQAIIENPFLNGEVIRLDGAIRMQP
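His-tagged recombinant enzyme from E. coli, 20 nM, preincubated 15 min RT with compound; reaction started with 1 mM NAD+ and 90 uM beta-hydroxybutyryl-CoA in 100 mM Tris-HCl pH 9.0. NADH fluorescence (ex 360/em 450) read over 4 min; last-minus-first difference.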
AID923: qHTS Assay for Allosteric/Competitive Inhibitors of Caspase-1: Spectroscopic Profiling in AFC Spectral Region; compound fluorescence, AFC spectral region (405/520 nm); Potency, µM (doses to about 57.5 µM), for inactives: at the top dose fluorescence increase, actives largely listed as activators; 1.1% of 75,000 active; AID 923, 2007; also: potency is read from the fitted curve at half-maximal effect; 0% is about no effect
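Compound autofluorescence profiled at 405 nm ex/520 nm em during kinetic caspase 1 run (50 nM enzyme, 5 uM Ac-WEHD-AFC, HEPES pH 7.5, 10 mM DTT). Titration up to 57 uM; baseline from regression intercept, normalized to AFC standard curve.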
A350 autofl: A350 region autofluorescence; max dye-equivalent concentration, M; 11% of 59,000 active; Compound autofluorescence, 340/450 nm, Alexa 350 dye-equivalents; active compounds read high; in the data active = max dye-equivalent concentration above about 10 nM; inconclusive = mostly about 1.1 nM to 9.6 nM
Active calls of the source: *; i = inactive; ? = inconclusive; / = no result shown; [ ] = remark or other dose. Unless noted, calls follow the shape of the dose curve; as a rule, active = well fitted curve in the direction sought with a large enough effect; inconclusive = small, poorly fitted or top-dose-only effect, or another doubt; inactive = no such curve, though single readings can be large; an effect the other way counts as inactive or inconclusive.

SMILES | HSD17B inhib | 4MU fluor | HADH2 inhib | AID923 | A350 autofl
O=C(Nc1ccccc1)OC1C2CCC1C(N1CCCCC1)CC2 (centres undefined) | ? | 1.2e-08M* | 17% | 1% | 1.2e-08M*
Cc1ccc2c(c1)-c1cc(C)nn1C(c1ccc3c(c1)OCO3)N2 (centres undefined) | 25µM* | 2.8e-08M* | -5% | -3% | 2.8e-08M*
COc1ccc(CCNc2oc(Cc3ccccc3)nc2C#N)cc1OC | -5% | i | 9% | -1% | i
COc1ccccc1CNc1ncnc2ccc(-c3ccoc3)cc12 | ? | i | ? | 2% | ?
Cc1cc(NC(=O)CSc2nc3c([nH]c4ccccc43)c(=O)n2-c2cccc(C(F)(F)F)c2)no1 | ? | 1.2e-08M* | -14% | 0% | 1.2e-08M*
COc1ccccc1CNc1ncnc2ccc(-c3cccnc3)cc12 | 32µM* | i | -5% | -1% | i
Cc1cc(-n2c(C)cc(C(=O)CN3C(=O)NC4(CCCCCC4)C3=O)c2C)no1 | 32µM* | ? | 12% | -1% | ?
O=C(CC1CCS(=O)(=O)C1)Nc1ccc[nH]c1=O (centres undefined) | 25µM* | 2.4e-07M* | -11% | 5% | 2e-07M*
CSc1nc2nc(C)cc(-c3ccccc3)n2n1 | 32µM* | i | ? | 0% | ?
CN(C)CCCNc1oc(-c2cccc(Cl)c2)nc1C#N | 32µM* | 8.2e-08M* | 25µM* | 0% | 1e-07M*
Cc1cc2n(n1)C(c1sccc1C)Nc1ccccc1-2 (centres undefined) | 25µM* | ? | 25µM* | 0% | 1.2e-08M*
C=CCN1CN(S(=O)(=O)c2cccs2)c2nc3ccccc3nc21 | ? | 2.4e-08M* | 0% | 2% | 3.2e-08M*
CC(C)=CCC/C(C)=C/C=O | 3% | / | -2% | -2% | /
C=C(CO)C1Cc2c(ccc3c2OC2COc4cc(OC)c(OC)cc4C2C3=O)O1 (centres undefined) | -8% | / | / | -2% | /
C[C@]12CCC(=O)C=C1CC[C@@H]1[C@@H]2C(=O)C[C@@]2(C)[C@H]1CC[C@]2(O)C(=O)CO | 7.9µM* | ? | 6% | -3% | ?
COc1ccc(-c2ccc(=N)n(CCCC(=O)O)n2)cc1 | ? | / | 5% | -2% | /
CC1Cc2ccccc2C(=O)N1 (centres undefined) | 1% | / | -1% | 1% | /
O=c1[nH]cnc2c1nc(Cl)n2C1OC(CO)C(O)C1O (centres undefined) | 3% | / | / | 0% | /
O=c1c2c3c(sc2nc2n1CCCCC2)CCCCC3 | -3% | / | ? | -3% | /
C[C@@]12CCC(=O)C=C1CC[C@H]1[C@H]3CC[C@](O)(C(=O)CO)[C@]3(C)CC[C@@H]12 | / | i | ? | / | i
c1ncc(-c2ccc3c(c2)OCO3)c(NCCc2cnc[nH]2)n1 | ? | i | -6% | 1% | i
COc1ccc(C(=O)OCCN=C2NS(=O)(=O)c3ccccc32)cc1OC | -5% | ? | 6% | 2% | 1.1e-08M*
O=C(CN1C(=O)c2ccccc2C1=O)Nc1cccnc1 | 1% | i | 0% | -1% | i
O=C(O)[C@@H]1Cc2c([nH]c3ccccc23)[C@@H](CCCCO)N1 | 0%[11.4 µM] | 2.1e-08M* | -4%[11.4 µM] | 1%[11.5 µM] | 2.5e-08M*
Cc1cc(NC(=O)CSc2ccc3nnc(-c4cccc(F)c4)n3n2)no1 | 32µM* | ? | -28% | -1% | ?
SMILES | HSD17B inhib | 4MU fluor | HADH2 inhib | AID923 | A350 autofl
O=C1CC(c2ccccc2)Cc2nc(N3CCc4ccccc43)ncc21 (centres undefined) | -9% | 3.4e-07M* | 13µM* | 1% | 3.4e-07M*
Cc1noc(C)c1C(=O)N1CCC2(CCCN(c3ccccc3)C2)CC1 | 2% | i | 4% | 3% | i
Cc1nn(-c2ccccc2)c2[nH]c(=O)c(CNc3ccc(N4CCOCC4)cc3)cc12 | -16% | i | -3% | 2% | i
COc1ccc(C2C(=O)N(C3CCCCC3)CC(=O)N2CCc2ccccc2)cc1OC (centres undefined) | 3% | i | -7% | 0% | i
CCOC(=O)c1cnc2c(C(F)(F)F)cccc2c1N1CCOCC1 | 20µM* | i | ? | 2% | i
COc1ccc(-c2nc3c(=O)n(C)c(=O)[nH]c3n2CCc2ccccc2)cc1 | 25µM* | ? | i | 3% | 1.1e-08M*
COc1ccccc1-c1noc(-c2ccccc2)n1 | 2% | i | -2% | -1% | i
CC(=O)OC(C(=O)c1ccccc1)c1ccccc1 (centres undefined) | 2% | / | -8% | 0% | /
COc1ccc(-c2coc3cc(OC(C)=O)cc(OC(C)=O)c3c2=O)cc1 | -3% | / | / | -2% | /
CCCc1cc(COC)c(C#N)c(=O)[nH]1 | 4µM* | 1.3e-08M* | -20%[11.4 µM] | -1%[11.5 µM] | 1.3e-08M*
COc1ccc2nc(C)c(C(=O)OCCN(C)C)cc2c1 | 32µM* | 1.1e-07M* | ? | 1% | 1.1e-07M*
CC1CC2C(C(O)C[C@]3(C)C2CC[C@]3(O)C(=O)CO)[C@]2(C)C=CC(=O)C=C12 (some centres undefined) | -24% | / | / | -1% | /
CCCOc1ccc(-c2nc(C#N)c(N3CCN(C)CC3)o2)cc1 | 32µM* | ? | ? | 0% | ?
CC(C(=O)NC1CCCC1)N(Cc1ccc2c(c1)OCO2)C(=O)c1snc(C(N)=O)c1N (centres undefined) | ? | 3.7e-08M* | -8% | 2% | 2.8e-08M*
NC(N)=NC[C@@H]1COC2(CCCCC2)O1 | 0%[25.6 µM] | i | -4%[25.6 µM] | -1%[25.7 µM] | i
Cc1ccc(S(=O)(=O)/N=C(/Nc2nc(C)cc(C)n2)N2CCOCC2)cc1 | ? | / | 8%[11.4 µM] | 2% | /
CS(=O)(=O)N1CCC2(CCCN(C(c3ccccc3)c3ccccc3)C2)CC1 | -7% | i | -2% | -3% | i
Cc1cc2c(ccc3[nH]onc32)n1 | 16µM* | i | ? | 17% | i
Cc1ccc2c(c1)nc(NCCO)n2C | ? | 3e-08M* | -24% | 2% | 2.4e-08M*
COc1ccc2ccccc2c1C1CC(=O)N2CN(Cc3ccco3)CSC2=C1C#N (centres undefined) | 25µM* | / | 1.3µM* | 0% | /
O[C@@H](c1cc(-c2ccc(Cl)cc2)nc2ccccc12)[C@@H]1CCCCN1 | 5%[11.4 µM] | i | 8%[11.4 µM] | -1%[11.5 µM] | i
CN1CCc2ccccc2Cc2[nH]c3ccccc3c2CC1 | -5% | i | -13% | 7% | i
CCCOc1ccc(-c2nc(C#N)c(N3CCN(CC)CC3)o2)cc1 | 32µM* | i | ? | 1% | ?
Cc1ccc(C2NC(=O)c3ccccc3N2)s1 (centres undefined) | 20µM* | 6.2e-07M* | 25µM* | 2% | 6.5e-07M*
COc1ccccc1-c1nc(C#N)c(N2CCN(c3cccc(Cl)c3)CC2)o1 | 13µM* | 1e-07M* | 32µM* | -1% | 1e-07M*
c1ccc(CSc2nnc3c(n2)OC(c2ccco2)Nc2ccccc2-3)cc1 (centres undefined) | -15% | / | -12%[11.4 µM] | -1% | /
N#Cc1nc(-c2cccs2)oc1N1CCN(Cc2ccccc2)CC1 | 32µM* | 1.7e-07M* | 32µM* | -1% | 1.4e-07M*

From PubChem BioAssay
